In PubChem BioAssay AID493131 (Broad Institute, 2011):
About 3,300 (0.97%) of roughly 340,000 compounds were called active. This is one part of a sample in which actives are shown more often than they occur. Unmarked numbers belong to inactive results.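 The calls were made as follows: active = mean activation above about 17%, with every replicate also reaching it (limit read from the data, passing the limit was not always enough); inconclusive = only one of the two conditions met; inactive = the rest.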

These compounds were tested against Protein FosB (Mus musculus) (UniProt P13346) (assay: activators of delta FosB homodimer, primary screen, biochemical, fluorescence polarization, TAMRA-CDK5 oligo, single point (AID 493131;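 also: fluorescence polarization rise as delta FosB binds a TAMRA Cdk5 AP-1 oligo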)). Details: purified delta FosB, at 25 µM, stronger effect = higher value, percent of positive-control signal above neutral wells.
Protein FosB (Mus musculus), sequence (P13346 whole entry, looked up): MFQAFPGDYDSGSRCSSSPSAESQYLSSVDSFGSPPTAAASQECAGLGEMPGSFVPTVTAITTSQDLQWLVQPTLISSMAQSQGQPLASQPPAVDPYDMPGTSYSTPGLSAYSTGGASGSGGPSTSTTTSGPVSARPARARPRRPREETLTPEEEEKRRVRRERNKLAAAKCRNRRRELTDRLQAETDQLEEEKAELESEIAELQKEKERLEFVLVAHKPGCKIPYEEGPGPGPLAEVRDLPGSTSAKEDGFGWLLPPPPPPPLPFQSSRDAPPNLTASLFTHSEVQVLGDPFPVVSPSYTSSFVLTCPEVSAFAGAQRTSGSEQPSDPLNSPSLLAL

Structure (SMILES) | activation
Cc1oc(-c2cccc(Cl)c2)[n+]([O-])c1C | 7.9%
COc1ccc(NC(=O)Cn2nnc(C(=O)NCCc3ccc(OC)c(OC)c3)c2N)cc1 | -1.69%
c1ccc(C[C@H]2CNCCN2CCC23CC4CC(CC(C4)C2)C3)cc1 | 20.1% (active)
Cc1ccc(OCC(=O)Nc2ccccc2C(=O)NC2CC2)cc1 | -7.85%
Oc1ccccc1CNc1ncc(Br)cc1Br | -0.334%
Cc1ccc2nc(-c3ccccn3)cc(C(=O)Nc3ccc4c(c3)OCO4)c2c1 | 36.9% (active)
Cc1ccc(C(=O)NC(C)c2ccccc2)cc1Br (stereo not given) | -1.72%
CC(=O)Nc1ccc(S(=O)(=O)N(C)c2nc3ccccc3nc2Cl)cc1 | -7.23%
CC(C)CN(C(=O)COC(=O)c1ccc(Cl)c(N)c1)c1c(N)n(Cc2ccccc2)c(=O)[nH]c1=O | 0.351%
NC(=O)c1nnsc1-c1ccc(-c2snnc2C(N)=O)cc1 | 12.3%
CCOc1ccc(N(C)S(=O)(=O)c2cnc[nH]2)cc1 | -0.199%
O=C(COC(=O)CNS(=O)(=O)c1ccc(F)c(F)c1F)NC1CCCC1 | 0.263%
O=C(COc1coc(CN2CCN(c3ccccc3F)CC2)cc1=O)N1CCc2ccccc21 | 21.9% (active)
CCOc1ccc(-n2c(SCC(=O)Nc3ccc(OC)cc3)nc3sc4c(c3c2=O)CCN(C)C4)cc1 | 50.3% (active)
CCn1cc(CN2CCC(C(=O)Nc3cccc(-c4cccc(Cl)c4)c3)CC2)c(C)n1 | -5.85%
O=C(COc1ccccc1)Nc1nonc1NC(=O)COc1ccccc1 | 1.39%
O=C(O)c1cccnc1NC1CCCC1 | 1.59%
CC(C)c1cc(C(=O)O)on1 | 5.07%
Cc1ccc(-c2cnc(NC(=O)CCC(=O)N(C)Cc3ccccc3)n2C)cc1 | -2.74%
Cc1ccc(C)c(N2CCN(S(=O)(=O)c3ccc4c(c3)oc(=O)n4C)CC2)c1 | -5.87%
CCN1CCN(c2nc(Nc3cccc(F)c3)nc(N)c2[N+](=O)[O-])CC1 | 10.8%
COc1cc(C2C(C(=O)Nc3ccccc3OC)=C(C)Nc3ncnn32)ccc1O (stereo not given) | -9.43%
CC1C(=O)Nc2ccccc2N1C(=O)c1ccc(F)cc1F (stereo not given) | 1.98%
COc1ccc(C2=Nc3cc(C)ccc3OC2)cc1 | -10.5%
Cc1sc2ncnc(N3CCC(C(=O)Nc4nc5ccc(Cl)cc5s4)CC3)c2c1C | 43.5% (active)
CC(Sc1nnnn1C1CCCCC1)C(=O)O (stereo not given) | 1.4%
O=C(CS(=O)(=O)c1ccccc1)Nc1ccc(S(=O)(=O)Nc2ccccn2)cc1 | 1.81%
NC(=O)c1cc(-c2cccnc2)nc2ccc(Br)cc12 | 0.097%

Structure (SMILES) | activation
O=C(Nc1ccccc1)C1CC(=O)n2c(nc3ccccc32)N1 (stereo not given) | 12%
Cc1ccc(C(=O)NNC(=O)c2ccc3c(c2)OCCO3)cc1 | -13%
C[C@@H](CN1CCC[C@H]1CN1C(N)=NC[C@@H]1Cc1ccccc1)N1C[C@@H](Cc2ccccc2)N(CCCC2CCCC2)C1=N | -7.85%
O=C(NCc1cccnc1)C(=O)Nc1nc(-c2ccccc2)cs1 | -5.18%
O=C1CC(c2ccccc2)C(=O)N1c1cccc(O)c1 (stereo not given) | 0.8%
COc1cccc(/C=N/NC(=O)CNC(=O)c2ccc(S(=O)(=O)N3CCOCC3)cc2)c1OC | 1.33%
COc1ccc2[nH]c(C(=O)N/N=C/c3cc(OC)c(OC)c(OC)c3)cc2c1 | -21.6%
CCC(C)NC(=O)c1ccc(NC(=O)CC2SC(N3CCCCC3)=NC2=O)cc1 (stereo not given) | -9.42%
COc1cc(OC)cc(C(=O)N[C@H](C(=O)NNC(=O)c2ccc(Br)cc2)C(C)C)c1 | 23.4% (active)
CC(Oc1cccc(NC(=O)c2cccs2)c1)C(=O)c1ccccc1 (stereo not given) | -3.07%
Cc1cc(C)n(CC(O)COc2ccc(C(C)(C)C)cc2)n1 (stereo not given) | -7.22%
O=[N+]([O-])c1ccc(N2CCN(c3ccc(O)cc3)CC2)c(Cl)c1 | -9.93%
COc1ccc(/C=C/C(=O)Nc2c(C)nn(C)c2C)cc1COc1ccc(Br)cc1 | 21.7% (active)
COc1cccc(CNC(=O)c2nnn(CC(=O)Nc3cc(C)ccc3C)c2N)c1 | 52.8% (active)
COc1cccc(NC(=O)COC(=O)CCOc2ccccc2OC)c1 | 2.67%
Cc1nn(C)cc1CNC(=O)Nc1ccc(Cl)cc1 | -6.86%
CNC(=O)C1CC(=O)N(c2ccc(OCC(=O)Nc3ccccc3C)cc2)C1 (stereo not given) | 5.55%
NC(=O)NC(=O)CSc1nc2cc([N+](=O)[O-])ccc2n1-c1cccc(C(F)(F)F)c1 | 20.9% (active)
Cc1c[n+]([O-])ccc1[N+](=O)[O-] | 1.75%
O=C(COC(=O)c1cnccn1)Nc1cccc2ccccc12 | -2.31%
O=C(NCc1ccc2c(c1)OCO2)c1c(-c2ccsc2)sc2ccccc12 | -2.79%
O=C1c2cccc3cccc(c23)C(=O)N1c1cccc(O)c1 | 27.4% (active)
COC(=O)c1cc(NC(=O)CN2CCN(C(C)=O)CC2)cc(C(=O)OC)c1 | 2.81%
CN1CCN(CCCNC(=O)c2cc3c(=O)oc4ccccc4c3s2)CC1 | -39.5%
COc1ccc(Br)cc1C(=O)Nc1cccc(C)c1C | 6.11%
O=C(Cc1cccs1)N/N=C/c1ccc(OCc2ccccc2)cc1 | -8.99%
COc1ccccc1NC(=O)C1=C(C)Nc2nnnn2C1c1cccc(Br)c1 (stereo not given) | 27.9% (active)
